Hit rate of the full screen: of about 5,500 compounds, about 2,000 (36%) were called active. Not shown: some 18% with an inconclusive outcome. Cut-off read from the data, not from the text of the source: active = normalized growth mostly below about 0.91 (no sharp cut-off); inconclusive = no clear call, values can overlap the other calls; inactive = mostly above about 0.92. Some of the results follow.
Test: chemical genetic growth profiling, strain panel (AID 1159580);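 note: tested at 20 µM; growth read once vehicle control cultures reached saturation at 30 °C; 1 = growth at the plate median or of vehicle wells; lower values mean less growth of the strain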
Details: growth OD
[1] = S. cerevisiae deletion strains, locus YAL013W, strain DEP1, hits give low values
[2] = S. cerevisiae deletion strains, locus YBR021W, strain FUR4, hits give low values
[3] = S. cerevisiae deletion strains, locus YBR229C, strain ROT2, hits give low values
[4] = S. cerevisiae deletion strains, locus YCL029C, strain bik1, hits give low values
[5] = S. cerevisiae deletion strains, locus YDL035C, strain GPR1, hits give low values
[6] = S. cerevisiae deletion strains, locus YDL074C, strain BRE1, hits give low values
[7] = S. cerevisiae deletion strains, locus YDL101C, strain DUN1, hits give low values
[8] = S. cerevisiae deletion strains, locus YDL185W, strain tfp1, hits give low values
[9] = S. cerevisiae deletion strains, locus YDL192W, strain arf1, hits give low values
[10] = S. cerevisiae deletion strains, locus YDR101C, strain arx1, hits give low values
[11] = S. cerevisiae deletion strains, locus YDR150W, strain NUM1, hits give low values
[12] = S. cerevisiae deletion strains, locus YDR162C, strain NBP2, hits give low values
[13] = S. cerevisiae deletion strains, locus YDR318W, strain mcm21, hits give low values
[14] = S. cerevisiae deletion strains, locus YDR388W, hits give low values
[15] = S. cerevisiae deletion strains, locus YDR502C, strain sam2, hits give low values
[16] = S. cerevisiae deletion strains, locus YEL061C, strain CIN8, hits give low values
[17] = S. cerevisiae deletion strains, locus YER110C, hits give low values
[18] = S. cerevisiae deletion strains, locus YER155C, strain BEM2, hits give low values
[19] = S. cerevisiae deletion strains, locus YER167W, strain BCK2, hits give low values
[20] = S. cerevisiae deletion strains, locus YGL078C, strain dbp3, hits give low values
[21] = S. cerevisiae deletion strains, locus YGL086W, strain mad1, hits give low values
[22] = S. cerevisiae deletion strains, locus YGL248W, strain PDE1, hits give low values
[23] = S. cerevisiae deletion strains, locus YGR135W, strain pre9, hits give low values
[24] = S. cerevisiae deletion strains, locus YGR229C, strain SMI1, hits give low values
[25] = S. cerevisiae deletion strains, locus YGR252W, strain gcn5, hits give low values
[26] = S. cerevisiae deletion strains, locus YHR030C, strain SLT2, hits give low values
[27] = S. cerevisiae deletion strains, locus YHR079C, strain IRE1 (second series), hits give low values
[28] = S. cerevisiae deletion strains, locus YHR094C, strain hxt1, hits give low values
[29] = S. cerevisiae deletion strains, locus YHR129C, strain ARP1, hits give low values
[30] = S. cerevisiae deletion strains, locus YHR200W, strain rpn10, hits give low values
[31] = S. cerevisiae deletion strains, locus YIL066C, strain RNR3, hits give low values
[32] = S. cerevisiae deletion strains, locus YIL073C, strain SPO22, hits give low values
[33] = S. cerevisiae deletion strains, locus YIL125W, strain kgd1, hits give low values
[34] = S. cerevisiae deletion strains, locus YIR030C, strain dcg1, hits give low values
[35] = S. cerevisiae deletion strains, locus YJL095W, strain BCK1, hits give low values
[36] = S. cerevisiae deletion strains, locus YJL134W, strain LCB3, hits give low values
[37] = S. cerevisiae deletion strains, locus YJL168C, strain set2, hits give low values
[38] = S. cerevisiae deletion strains, locus YJL187C, strain SWE1 (second series), hits give low values
[39] = S. cerevisiae deletion strains, locus YJR043C, strain POL32, hits give low values
[40] = S. cerevisiae deletion strains, locus YKL009W, strain mrt4, hits give low values
[41] = S. cerevisiae deletion strains, locus YKL085W, strain MDH1 (second series), hits give low values
[42] = S. cerevisiae deletion strains, locus YKL085W, strain MDH1, hits give low values
[43] = S. cerevisiae deletion strains, locus YKR001C, strain vps1, hits give low values
[44] = S. cerevisiae deletion strains, locus YLR039C, strain RIC1, hits give low values
[45] = S. cerevisiae deletion strains, locus YLR058C, strain SHM2, hits give low values
[46] = S. cerevisiae deletion strains, locus YLR102C, strain apc9, hits give low values
[47] = S. cerevisiae deletion strains, locus YLR262C, strain YPT6, hits give low values
[48] = S. cerevisiae deletion strains, locus YLR268W, strain sec22, hits give low values
[49] = S. cerevisiae deletion strains, locus YLR330W, strain CHS5, hits give low values
[50] = S. cerevisiae deletion strains, locus YLR342W, strain FKS1 (second series), hits give low values
[51] = S. cerevisiae deletion strains, locus YLR371W, strain rom2, hits give low values
[52] = S. cerevisiae deletion strains, locus YLR418C, strain cdc73, hits give low values
[53] = S. cerevisiae deletion strains, locus YML016C, strain PPZ1, hits give low values
[54] = S. cerevisiae deletion strains, locus YML032C, strain rad52, hits give low values
[55] = S. cerevisiae deletion strains, locus YML124C, strain tub3, hits give low values
[56] = S. cerevisiae deletion strains, locus YMR078C, strain ctf18, hits give low values
[57] = S. cerevisiae deletion strains, locus YMR223W, strain ubp8, hits give low values
[58] = S. cerevisiae deletion strains, locus YMR263W, strain SAP30, hits give low values
[59] = S. cerevisiae deletion strains, locus YMR307W, strain GAS1, hits give low values
[60] = S. cerevisiae deletion strains, locus YNL067W, strain RPL9B, hits give low values
[61] = S. cerevisiae deletion strains, locus YNL153C, strain GIM3, hits give low values
[62] = S. cerevisiae deletion strains, locus YNL233W, strain BNI4, hits give low values
[63] = S. cerevisiae deletion strains, locus YNL250W, strain rad50, hits give low values
[64] = S. cerevisiae deletion strains, locus YNL271C, strain bni1, hits give low values
[65] = S. cerevisiae deletion strains, locus YNL298W, strain CLA4, hits give low values
[66] = S. cerevisiae deletion strains, locus YNL307C, strain MCK1, hits give low values
[67] = S. cerevisiae deletion strains, locus YNL322C, strain KRE1, hits give low values
[68] = S. cerevisiae deletion strains, locus YNR052C, strain pop2, hits give low values
[69] = S. cerevisiae deletion strains, locus YOL006C, strain TOP1, hits give low values
[70] = S. cerevisiae deletion strains, locus YOL012C, strain htz1
[71] = S. cerevisiae deletion strains, locus YOL147C, strain pex11, hits give low values
[72] = S. cerevisiae deletion strains, locus YOR061W, strain CKA2, hits give low values
[73] = S. cerevisiae deletion strains, locus YOR069W, strain VPS5, hits give low values
[74] = S. cerevisiae deletion strains, locus YOR136W, strain idh2, hits give low values
[75] = S. cerevisiae deletion strains, locus YOR144C, strain elg1, hits give low values
[76] = S. cerevisiae deletion strains, locus YOR184W, strain ser1, hits give low values
[77] = S. cerevisiae deletion strains, locus YOR316C, strain cot1, hits give low values
[78] = S. cerevisiae deletion strains, locus YPL055C, strain LGE1, hits give low values
[79] = S. cerevisiae deletion strains, locus YPL241C, strain CIN2, hits give low values
[80] = S. cerevisiae deletion strains, locus YPR119W, strain clb2, hits give low values
[81] = S. cerevisiae deletion strains, locus YPR141C, strain kar3, hits give low values
[82] = S. cerevisiae deletion strains, locus YPR163C, strain tif3, hits give low values
[83] = S. cerevisiae deletion strains, locus YPR167C, strain met16, hits give low values
[84] = S. cerevisiae deletion strains, strain wtn01, hits give low values
[85] = S. cerevisiae strains, strain wild type, hits give low values

Measured: normalized growth

CCCc1c(OCCCCc2nn[nH]n2)ccc(C(C)=O)c1O
inactive: [1] 1.01 | [2] 1.03 | [3] 1.01 | [4] 0.997 | [5] 1.02 | [6] 1.06 | [7] 1.02 | S. cerevisiae deletion strains, locus YDL134C, strain PPH21, hits give low values 1.01 | [8] 0.968 | [9] 0.995 | [10] 0.991 | [11] 1.01 | [12] 1.01 | [13] 0.993 | [14] 0.993 | [15] 1.01 | [16] 1.01 | [17] 0.977 | [18] 1.01 | [19] 1.01 | [20] 0.996 | [21] 1 | [22] 1.01 | S. cerevisiae deletion strains, locus YGR078C, strain PAC10, hits give low values 1.01 | [23] 1 | [24] 1.03 | [25] 0.934 | [26] 1.01 | [27] 0.992 | [28] 0.992 | [29] 1.01 | [30] 0.987 | [31] 1.02 | [32] 1.03 | [33] 1 | [34] 0.995 | [35] 1.02 | [36] 1.01 | [37] 0.993 | [38] 1.01 | [39] 0.984 | S. cerevisiae deletion strains, locus YJR075W, strain HOC1, hits give low values 1.02 | [40] 1.02 | S. cerevisiae deletion strains, locus YKL068W, hits give low values 0.999 | [41] 0.999 | [42] 0.999 | S. cerevisiae deletion strains, locus YKL190W, strain CNB1, hits give low values 1.01 | [43] 0.957 | [44] 1.05 | [45] 1.01 | [46] 0.997 | [47] 1.08 | [48] 0.994 | [49] 1.01 | [50] 0.975 | [51] 0.989 | [52] 0.984 | [53] 1.01 | [54] 0.995 | [55] 0.996 | [56] 0.994 | [57] 0.991 | [58] 1.01 | [59] 1.01 | [60] 1.01 | S. cerevisiae deletion strains, locus YNL128W, strain TEP1, hits give low values 1.01 | [61] 1.01 | [62] 1.01 | [63] 0.996 | [64] 0.997 | [65] 0.997 | [66] 0.993 | [67] 1.01 | [68] 0.981 | [69] 1.09 | [70] 1.54 | [71] 0.989 | [72] 1.01 | [73] 1 | [74] 0.986 | [75] 0.994 | [76] 0.992 | [77] 1 | [78] 1.03 | [79] 1 | [80] 0.992 | [81] 1.01 | [82] 0.986 | [83] 0.992 | [84] 0.993 | [85] 1.01

CCC1(O)CC2CN(CCc3c([nH]c4ccccc34)[C@@](C(=O)OC)(c3cc4c(cc3OC)N(C)C3[C@]45CCN4CC=C[C@@](CC)([C@@H](OC(C)=O)[C@]3(O)C(=O)OC)[C@H]45)C2)C1 (stereo not given in full)
inactive: S. cerevisiae deletion strains, locus YAL040C, strain CLN3, hits give low values 1 | S. cerevisiae deletion strains, locus YCL061C, strain MRC1 (second series), hits give low values 1 | [11] 1.01 | S. cerevisiae deletion strains, locus YDR363W, strain ESC2, hits give low values 0.993 | S. cerevisiae deletion strains, locus YER002W, strain NOP16, hits give low values 1.06 | [58] 0.996 | [59] 0.985 | S. cerevisiae deletion strains, locus YNL175C, strain NOP13, hits give low values 1.02 | S. cerevisiae deletion strains, locus YNL197C, strain WHI3, hits give low values 1.03 | S. cerevisiae deletion strains, locus YNL224C, strain SQS1, hits give low values 1.04 | S. cerevisiae deletion strains, locus YOR083W, strain WHI5 (second series), hits give low values 1.07 | [78] 1.01 | [79] 0.994

CC(=O)Oc1c(Cl)c(C)c2c(c1Cl)OC(=O)c1c(C)c(Cl)c(OC(C)=O)c(Cl)c1O2
active: [1] 0.895 | [2] 0.851 | [4] 0.853 | [9] 0.825 | [10] 0.883 | [12] 0.799 | [15] 0.878 | [18] 0.91 | [20] 0.856 | [21] 0.899 | [24] 0.65 | [25] 0.693 | [40] 0.678 | [41] 1.39 [resistant] | [42] 1.39 [resistant] | [43] 0.682 | [48] 0.847 | [52] 0.756 | [54] 0.853 | [57] 0.886 | [60] 0.846 | [61] 0.858 | [65] 0.866 | [66] 0.771 | [68] 0.754 | [71] 0.916 | [75] 0.903 | [76] 0.652 | [82] 0.736 | [84] 0.856
inactive: [3] 1.02 | [5] 0.86 | [6] 0.79 | [7] 0.946 | [8] 1 | [13] 0.946 | [14] 0.932 | [16] 1.02 | [17] 0.992 | [19] 0.985 | [22] 0.926 | [23] 0.912 | [26] 0.922 | [27] 1.01 | [28] 1.01 | [29] 0.925 | [30] 0.966 | [31] 0.965 | [32] 1.03 | [33] 1.02 | [34] 0.934 | [35] 0.802 | [36] 1.04 | [37] 1.01 | [38] 0.913 | [39] 0.921 | [44] 0.715 | [45] 0.967 | [46] 1.01 | [47] 0.642 | [49] 0.922 | [50] 0.828 | [51] 1.01 | [53] 1.02 | [55] 1.02 | [56] 0.985 | [59] 0.613 | [62] 0.934 | [63] 0.98 | [64] 0.993 | [67] 1.02 | [69] 0.734 | [70] 1.44 | [72] 0.988 | [73] 0.972 | [74] 0.976 | [77] 1.01 | [80] 1.01 | [81] 1.07 | [83] 0.942 | [85] 0.977

Reference: PubChem BioAssay AID1159580 (chemical genetic matrix, 2015)
